High-throughput results deposited in PubChem by The Scripps Research Institute Molecular Screening Center.
The list is not random: actives were taken first. Their share in the collection is about 3.4%.
MITF inh – blocks human microphthalmia-associated transcription factor; O75030; AlphaScreen MITF homodimerization, bead proximity signal; inhibition, % at 2.6 µM; 650,000 tested, 0.91% active; in the data active = inhibition above about 50%;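 note: 0% = vehicle wells with protein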
FBW7 act – human FBW7 E3 ligase activation, primary screen. AlphaScreen FBW7–phospho-cyclin E peptide binding, activator screen. normalized activity (activation), % at 26.1 µM. 650,000 tested, 0.13% active. AID 1259310; in the data active = normalized activity above about 1.9%;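 note: purified mutant Fbw7 with reduced substrate affinity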
GPR151 ag – activates the human receptor GPR151. PathHunter beta-arrestin GPR151 cells, luminescence. 650,000 tested, 1% active. activation, % at 11.2 µM; in the data active = activation above about 4.9%;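 note: 0% = median of compound wells and 100% = cells with positive control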
TEAD-YAP block – TEAD-YAP interaction inhibition. HEK-TIYL cells, TEAD-Gal4/YAP UAS-luciferase luminescence. inhibition, % at 9.12 µM. 640,000 tested, 1.4% active; in the data active = inhibition above about 32%;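 note: 0% = median of test compound wells and 100% = reference inhibitor wells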
GPR151 confirm – human GPR151 activation, confirmation screen | shares compounds with GPR151 ag | GPR151 PathHunter beta-arrestin cells, luminescence, 90 min; % of EA-reagent control over plate median | activation, % at 11.2 µM | 6,700 tested, under 10 active | AID 1508609;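 active = mean percent activation across replicates above the confirmation screen cutoff of 4.91%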
GPR119 counter – activates human GPR119 in a GPR151 counter-screen. shares compounds with GPR151 ag. GPR119 PathHunter beta-arrestin cells, luminescence, 90 min; 0 = compound-well median, 100 = enzyme-acceptor control. activation, % at 11.2 µM. 6,700 tested, 0.3% active;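 active = mean percent activation in the counterscreen above 29.09%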;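 note: counterscreen on off-target GPR119 to flag nonselective hits from the GPR151 activator screen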
Target sequence (Q8TDV5 whole entry, looked up): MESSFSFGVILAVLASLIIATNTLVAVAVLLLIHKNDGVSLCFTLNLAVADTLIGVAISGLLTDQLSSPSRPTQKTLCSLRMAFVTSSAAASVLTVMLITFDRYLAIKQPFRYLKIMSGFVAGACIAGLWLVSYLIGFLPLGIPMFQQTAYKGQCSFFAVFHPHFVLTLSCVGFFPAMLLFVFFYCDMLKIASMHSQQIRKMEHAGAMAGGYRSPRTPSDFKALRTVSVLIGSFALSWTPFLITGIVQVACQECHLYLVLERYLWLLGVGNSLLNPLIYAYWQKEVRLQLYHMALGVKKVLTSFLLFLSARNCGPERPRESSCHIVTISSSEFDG
An asterisk follows results filed as active; nt = no result shown.

SMILES | MITF inh | FBW7 act | GPR151 ag | TEAD-YAP block | GPR151 confirm | GPR119 counter
CC1Cc2cc(S(=O)(=O)CCC(=O)Nc3ccccc3Cl)ccc2N1C(=O)C1CC1 (centres undefined) | 2 | 0 | 5.2* | 14 | 0 | 1
O=C(CSc1nc2sc3c(c2c(=O)n1-c1ccccc1)CCCC3)NCCCN1CCOCC1 | 3 | 0 | 0 | 2 | nt | nt
NC(=O)C1(Nc2ccccc2)CCCCC1 | 19 | 0 | 6.8* | 4 | 0 | 1
COc1ccccc1N1CCN(C(=O)COc2cccc(C)c2C)CC1 | 18 | 0 | 0 | 4 | nt | nt
Cc1c(-c2ccc(Cl)cc2)noc1C1CCN(CCc2ccccc2)CC1 | 9 | 0 | 8.2* | nt | 2 | -1
CCCN1C(=O)/C(=C/c2ccc(OC)cc2)SC1=S | 9 | 0 | -1 | -11 | nt | nt
COCCN1C(=S)NC2CC1(C)Oc1ccccc12 (centres undefined) | -10 | 0 | 6.1* | -7 | 0 | -10
CCCNc1cc(-c2ccc(C(=O)N3CCN(C)CC3)cc2)nc(N)n1 | 20 | 0 | 0 | -33 | nt | nt
Cc1ccc(CC(=O)NCc2nc(-c3ccccc3)no2)cc1 | 0 | 0 | 5.7* | 1 | 0 | -5
COc1ccc(NC(=O)N2CCC(CN3CCOCC3)CC2)cc1OC | 5 | 0 | 6.9* | 5 | 1 | 6
CN1CCCC(OC(=O)c2cc(Br)ccc2Cl)C1 (centres undefined) | 25 | 0 | 6.2* | 0 | -1 | -1
Cc1ccc(CN(C)CCc2ccccn2)cc1 | 35 | 0 | 0 | -1 | nt | nt
CCN1CCN(CC(=O)Nc2ccc(C(C)=O)cc2)CC1 | -2 | 0 | 7.5* | 8 | 0 | 5
CC(C)c1ccc(OCC(=O)O/N=C(\N)c2cccc([N+](=O)[O-])c2)cc1 | -11 | 0 | 16* | -4 | 0 | -7
O=c1c2cc3c(cc2[nH]c(=S)n1CCc1ccccc1Cl)OCO3 | 13 | 0 | 0 | -2 | nt | nt
C=CCn1c(SC(C)C)nc2c1c(=O)n(C)c(=O)n2C | 3 | 0 | 8.6* | -1 | 0 | 3
Cc1ccc(N(CC(O)Cn2c3ccccc3c3ccccc32)S(=O)(=O)c2ccccc2)cc1 (centres undefined) | -1 | 0 | 6.2* | 10 | 1 | 15
COc1ccc(C(=O)Nc2cc(C)c3c(=O)oc4ccccc4c3n2)cc1OC | 23 | 1 | 0 | 0 | nt | nt
Cc1cccc(CCNS(=O)(=O)c2c(C)n[nH]c2C)c1 | -4 | 0 | -1 | -3 | nt | nt
COc1ccc(C2CC(=O)c3c(ccc4ccccc34)N2)cc1 (centres undefined) | 11 | 0 | -1 | 0 | nt | nt
CC(Cc1cncs1)NC(=O)C1CC(Cc2ccc(F)cc2)=NO1 (centres undefined) | -9 | 0 | 1 | -41 | nt | nt
CC(=O)c1cccc(NC(=O)c2nn3c(C(F)(F)F)cc(-c4ccc(Br)o4)nc3c2Br)c1 | -4 | 0 | 1 | -7 | nt | nt
Oc1c(CN2CCN(c3cccc(C(F)(F)F)c3)CC2)cc(Cl)c2cccnc12 | 7 | -1 | 0 | 16 | nt | nt
CCOc1ccccc1CNCCNC(=O)c1nonc1N | 7 | 0 | 6.3* | 7 | 0 | -6
CC(Sc1nnc(NC(=O)c2ccccc2)s1)c1nc2ccccc2c(=O)[nH]1 (centres undefined) | 7 | 0 | 5.7* | -1 | 0 | 5
CCc1cc2[nH]c(C(=O)OC)cc2s1 | 2 | 0 | 5.0* | -37 | 0 | 10
O=C(CN(C(=O)c1csnn1)c1ccc(F)cc1)NCc1ccccc1 | 8 | 0 | 5.6* | -2 | -1 | -6
CC1=C(C(=O)N2CCN(C(=O)c3ccco3)CC2)C2(CCC(C)CC2)OC1=O (centres undefined) | -14 | 0 | 2 | 6 | nt | nt
Clc1ccc(Nc2ncnc3c2cnn3-c2ccccc2)cc1 | -5 | 0 | 0 | -18 | nt | nt
CC(C)c1ccc(N(CC(=O)NCCSc2ccccc2)S(C)(=O)=O)cc1 | 20 | 1 | 21* | 3 | -1 | 0
